A selection: hits, their analogues and other compounds. The true share with any hit is near 4.7%.
D1 PAM – Potentiators of Human D1 Dopamine Receptor: qHTS; D(1A) dopamine receptor (Homo sapiens), P21728; HEK293 TREx D1 cells, calcium flux, dopamine EC20 potentiation; potentiation, % at 10 µM; hit rate 0.036% among 360,000; in the data active = potentiation above about 30%; note: 0% is about no effect
Target sequence (P21728 whole entry, looked up): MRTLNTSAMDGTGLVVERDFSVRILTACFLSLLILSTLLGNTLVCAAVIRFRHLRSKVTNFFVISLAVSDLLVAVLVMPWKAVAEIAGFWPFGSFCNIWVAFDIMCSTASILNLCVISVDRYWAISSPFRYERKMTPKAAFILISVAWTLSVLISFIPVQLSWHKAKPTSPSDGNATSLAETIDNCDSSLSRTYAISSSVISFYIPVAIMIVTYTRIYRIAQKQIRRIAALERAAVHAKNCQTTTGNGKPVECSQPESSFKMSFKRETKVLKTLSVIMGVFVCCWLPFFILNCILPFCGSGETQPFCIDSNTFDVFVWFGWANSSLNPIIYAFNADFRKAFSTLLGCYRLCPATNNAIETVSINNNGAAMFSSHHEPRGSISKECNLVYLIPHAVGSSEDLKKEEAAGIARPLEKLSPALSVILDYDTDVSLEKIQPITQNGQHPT
D1 ag – Allosteric Agonists of the Human D1 Dopamine Receptor: qHTS. D(1A) dopamine receptor (Homo sapiens), P21728. HEK293 T-REx D1 cells, calcium flux, agonist mode. activation, % at 2 µM. hit rate 1% among 360,000; note: 0% is about no effect
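Agonism was scored from calcium flux recorded over 180 s (1 read/s) after pintool compound addition, following a 10-cycle baseline. Cells were inducible force-coupled HEK293 TREx D1, plated overnight at 30 C and loaded with no-wash calcium dye.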
TRHR PAM – qHTS for Small Molecule Agonists and Allosteric Enhancers of Human TRH Receptor: Primary Screen for Enhancers; Thyrotropin-releasing hormone receptor (Homo sapiens), P34981; TRHR cells, fluo-8 calcium fluorescence, EC20 TRH enhancement; enhancement, % at 2 µM; hit rate 0.66% among 360,000; AID 493056, 2011; in the data active = enhancement above about 30%; note: 0% is about no effect
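TRHR-expressing cells loaded with fluo-8 calcium dye were read kinetically (ex 480/em 530) during compound addition, then stimulated with an EC20 of TRH (10 nM final). Enhancement of the Gq-mediated intracellular calcium response was scored.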
D1 antagonist – Antagonist of Human D 1 Dopamine Receptor: qHTS; D(1A) dopamine receptor (Homo sapiens), P21728; HEK293 TREx D1 cells, calcium flux, dopamine EC80; hits give low values; activity change, negative = inhibition, % at 10 µM; hit rate 3.2% among 360,000; AID 504652, 2011; in the data active = activity change below about -30%; note: % is set by controls: 0 for no effect and ±100 for the full control effect
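Compound effects on dopamine-evoked calcium signalling were measured in tetracycline-induced HEK293 Trex D1 cells. Dopamine at EC80 followed a 180 s compound pre-read, and fluorescence was tracked kinetically for 180 s more.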
TRHR ag – qHTS for Small Molecule Agonists and Allosteric Enhancers of Human TRH Receptor: Primary Screen for Agonists. TRHR cells, calcium flux fluo-8, FDSS agonist mode. activation, % at 2 µM. hit rate 0.18% among 360,000; note: 0% is about no effect
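Read-out: compound-evoked intracellular calcium rise in TRHR cells, fluo-8 dye, kinetic FDSS fluorescence at 1 s/cycle following a 10-cycle baseline. Cells cultured overnight before dye loading (30 min–1.5 h, RT).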
* hit, by the source's call. Cut-off read from the data, not from the text of the source, unless noted: active = activation above about 30%; inactive = the rest.

How did CCOC(=O)C1CCCN(C(=O)C2CCN(S(=O)(=O)c3cnc[nH]3)CC2)C1 (stereo not given) do in these assays?
D1 PAM: -0.9; D1 ag: 3.1; TRHR PAM: 13.4; D1 antagonist: -41.0*; TRHR ag: 0.4

Results for Cc1ccccc1-n1c(=O)c2ccccc2n(CC(=O)NCc2ccco2)c1=O ?
D1 PAM: -3.0; D1 ag: 2.0; TRHR PAM: 3.9; D1 antagonist: -7.8; TRHR ag: 1.3

Results for Cc1ccc(CN2CCN(C3CCN(C(=O)Nc4ccc(C)cc4Cl)CC3)C(=O)C2=O)cc1 ?
D1 PAM: 1.9; D1 ag: -1.0; TRHR PAM: 17.6; D1 antagonist: 15.2; TRHR ag: -0.3

What do the screens show for `Cc1ccc(OCCn2nc3ccccc3n2)c(C)c1`?
D1 PAM: -12.7; D1 ag: 4.2; TRHR PAM: 39.4*; D1 antagonist: -23.8; TRHR ag: 0.7

Results for CC(C)(C)N(Cc1ccccc1)C(=O)COC(=O)c1ccccc1SCC(=O)N1CCCC1 ?
D1 PAM: -5.5; D1 ag: 0.0; TRHR PAM: -1.1; D1 antagonist: -37.6*; TRHR ag: 0.2

How did CCOc1ccc(N(CC(=O)Nc2ccc(C)c(C)c2)S(=O)(=O)c2c(C)noc2C)cc1 do in these assays?
D1 PAM: -3.1; D1 ag: 2.9; TRHR PAM: -9.7; D1 antagonist: -10.4; TRHR ag: 0.4

What do the screens show for `CCc1ccc(C2CC(=O)c3c([nH]c(C(=O)OCC4CCCCC4)c3C)C2)cc1` (stereo not given)?
D1 PAM: -3.2; D1 ag: 0.9; TRHR PAM: 18.8; D1 antagonist: 8.2; TRHR ag: 0.9

What do the screens show for `CC1=CC(C)(C)N2C(=O)C(=Nc3ccc(O)cc3)c3cccc1c32`?
D1 PAM: -5.9; D1 ag: 0.9; TRHR PAM: 0.1; D1 antagonist: -36.3*; TRHR ag: 1.0

What do the screens show for `Cc1ccc(/C=C(\C#N)C(=O)Nc2cccc(Br)c2)o1`?
D1 PAM: -1.4; D1 ag: 3.8; TRHR PAM: -1.5; D1 antagonist: 4.1; TRHR ag: 1.5

How did O=C(CNC(=O)c1ccc(S(=O)(=O)N2CCCC2)cc1)N/N=C/c1ccccc1Cl do in these assays?
D1 PAM: -5.8; D1 ag: 1.8; TRHR PAM: 0.6; D1 antagonist: -0.9; TRHR ag: -1.0

Results for C=CCc1ccccc1OCC(O)CNC(C)C (stereo not given) ?
D1 PAM: -4.8; D1 ag: 4.0; TRHR PAM: 3.1; D1 antagonist: -36.0*; TRHR ag: 0.7

How did CCOC(=O)c1cc(-c2ccccc2)n(CCC(=O)NCc2ccccc2Cl)c1C do in these assays?
D1 PAM: -4.2; D1 ag: 11.2; TRHR PAM: 1.4; D1 antagonist: -6.1; TRHR ag: 0.6

How did Nn1c(SCC(=O)Nc2ccc(F)c(F)c2)nnc1C1CCCCC1 do in these assays?
D1 PAM: -5.5; D1 ag: 3.5; TRHR PAM: -1.9; D1 antagonist: -52.6*; TRHR ag: -0.2

How did O=C(CC1C(=O)N(c2ccc(F)cc2)C(=O)N1Cc1ccc2c(c1)OCO2)Nc1ccc(Cl)cc1 (stereo not given) do in these assays?
D1 PAM: -0.1; D1 ag: 4.6; TRHR PAM: -0.1; D1 antagonist: -11.9; TRHR ag: 1.4

How did CCOC(=O)C(=CNc1ccc(Cl)cn1)C(=O)OCC do in these assays?
D1 PAM: 0.1; D1 ag: 1.2; TRHR PAM: 5.3; D1 antagonist: -40.0*; TRHR ag: -1.0

Results for CCN1CCN(c2ccc(S(=O)(=O)N3CCCCC3)cc2NC(=O)c2ccc(C)o2)CC1 ?
D1 PAM: 1.9; D1 ag: 0.3; TRHR PAM: 3.5; D1 antagonist: -47.9*; TRHR ag: -0.5

Results for O=C1CC(=C(c2ccccc2)c2ccccc2)C(=O)N1CCCCN1CCN(c2ccccc2)CC1 ?
D1 PAM: -10.8; D1 ag: 0.8; TRHR PAM: 20.4; D1 antagonist: -56.8*; TRHR ag: -0.2

How did CCCCNS(=O)(=O)c1ccc(NC(=O)c2c(-c3ccccc3)noc2C)cc1 do in these assays?
D1 PAM: -6.7; D1 ag: 27.4; TRHR PAM: -1.5; D1 antagonist: -19.3; TRHR ag: -0.5

What do the screens show for `Cc1ccc(-c2nnn(CC(=O)N(c3ccccc3F)C(CC(C)C)C(=O)NCC3CCCO3)n2)cc1` (stereo not given)?
D1 PAM: -0.1; D1 ag: 0.5; TRHR PAM: 11.4; D1 antagonist: -37.8*; TRHR ag: -0.2

Results for CC(NCC(O)COc1ccc(Br)cc1)c1ccccc1 (stereo not given) ?
D1 PAM: -9.6; D1 ag: 7.4; TRHR PAM: 1.4; D1 antagonist: -13.6; TRHR ag: 2.1

How did O=c1oc2ccccc2c2c1C(c1ccc(Cl)cc1)Nc1ccc3ccccc3c1-2 (stereo not given) do in these assays?
D1 PAM: -2.2; D1 ag: 1.2; TRHR PAM: 9.6; D1 antagonist: -64.1*; TRHR ag: -0.4

What do the screens show for `COc1cccc(NC(=O)Nc2cc(Cl)ccc2C)c1`?
D1 PAM: -8.9; D1 ag: 8.6; TRHR PAM: 8.7; D1 antagonist: -33.5*; TRHR ag: 1.6

What do the screens show for `CCc1nc(SCC(=O)Nc2cccc3ccccc23)[nH]c(=O)c1C`?
D1 PAM: -8.5; D1 ag: -0.4; TRHR PAM: -5.6; D1 antagonist: -17.7; TRHR ag: -0.1

Results for CC1CCN(CC2CCN(C(=O)Nc3ccc(Br)cc3F)CC2)CC1 ?
D1 PAM: -0.8; D1 ag: 0.9; TRHR PAM: -6.4; D1 antagonist: 11.6; TRHR ag: 2.9

Results for O=C(Nc1ccc(-c2cc(C(F)(F)F)nn2-c2ccccc2)cc1)c1cccc(F)c1 ?
D1 PAM: -4.7; D1 ag: -0.5; TRHR PAM: -11.4; D1 antagonist: -3.7; TRHR ag: 2.1

How did Cc1ccc(NC(=O)Cn2nc(C)c([N+](=O)[O-])c2C)cc1Cl do in these assays?
D1 PAM: -13.4; D1 ag: 16.9; TRHR PAM: -0.4; D1 antagonist: -0.1; TRHR ag: 0.8

How did CS(=O)(=O)N1CCCc2cc(C(=O)Nc3cccc(C(F)(F)F)c3)ccc21 do in these assays?
D1 PAM: 0.8; D1 ag: 1.5; TRHR PAM: -0.1; D1 antagonist: -17.0; TRHR ag: -1.8

Results for Cc1ccc2oc3c(c(=O)c2c1)C(c1ccccc1F)N(c1ccccn1)C3=O (stereo not given) ?
D1 PAM: -0.9; D1 ag: 0.9; TRHR PAM: -8.0; D1 antagonist: 5.2; TRHR ag: 0.2

How did Cc1occc1C(=O)Nc1cccc(C(=O)NCc2ccccc2)c1 do in these assays?
D1 PAM: -15.8; D1 ag: 6.0; TRHR PAM: 1.2; D1 antagonist: -39.6*; TRHR ag: 0.0

High-throughput results deposited in PubChem BioAssay by National Center for Advancing Translational Sciences (NCATS).
